Source: PubChem BioAssay (Broad Institute)
This is a sample that favours compounds with a hit; in the whole collection about 1.7% have one here.
CFTR F508del cor – F508del CFTR correction, initial screen, CFBE line, single point | CFBE cells, YFP halide quenching; stimulated with forskolin plus potentiator P3; % fluorescence drop versus neutral controls | activity (quench increase), % at 7.58 µM | 0.36% of 350,000 active | AID 720511, 2013;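 active = mean added fluorescence quench of at least 8% versus neutral control, with both replicates also reaching 8%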;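 note: cells transiently co-express mutant CFTR-F508del with the halide-sensitive YFP; corrector assay measuring rescue of mutant channel to the surface after 24 h compound exposure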
Vif inh – HIV Vif self-association inhibitors, primary screen, imaging, HEK293T, single point; inhibition, % at 7.49 µM; HEK293T cells, Vif self-association by quenched fluorescence, 24 h; AID 602346, 2012; 0.35% of 340,000 active; in the data active = inhibition above about 50%, passing the limit was not always enough
FGF22 binding – binders of human FGF22 protein, primary screen, FGF22 synaptogenesis inhibitor project, biophysical, thermal shift, single point | AID 651658, 2012 | recombinant FGF22 thermal shift, SYPRO orange fluorescence; percent of sucrose octasulfate shift, DMSO zero | activity (Tm shift, normalised), % at 9.99 µM | Fibroblast growth factor 22 (Homo sapiens), Q9HCT0 | 1.5% of 340,000 active;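 active = mean Tm shift, scaled 0 neutral to 100 positive control, at about 1.3% or above, every replicate too, limit read from the data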
Target sequence (Q9HCT0 whole entry, looked up): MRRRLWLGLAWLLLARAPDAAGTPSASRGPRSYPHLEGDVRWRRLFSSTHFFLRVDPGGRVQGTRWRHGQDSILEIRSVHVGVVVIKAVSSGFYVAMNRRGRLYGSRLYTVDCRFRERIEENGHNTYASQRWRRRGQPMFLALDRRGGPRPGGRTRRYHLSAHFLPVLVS
The depositor's hits bear a star; x = no result shown.

SMILES	CFTR F508del cor	Vif inh	FGF22 binding
Cn1nc2c(c1C(=O)N1CCCC(C(=O)c3cc(F)ccc3F)C1)CCCC2 (stereo not drawn)	0	-1	43*
O=C(NCc1cc(F)cc(F)c1)[C@H]1[C@H](CO)[C@H]2Cn3c(cccc3=O)[C@@H]1N2	x	x	0
CC1SC(=NC(=O)c2ccncc2)NC1=O (stereo not drawn)	2	7	44*
C[C@H]1CN([C@@H](C)CO)C(=O)Cc2cc(NC(=O)CCCCCC(=O)Nc3ccccc3N)ccc2O[C@H]1CN(C)S(=O)(=O)c1cccs1	4	x	0
C=C(C)CN(CC)C(=O)CC1C(=O)NCCN1Cc1c(F)cccc1Cl (stereo not drawn)	0	-5	43*
O=C(Nc1cccc(S(=O)(=O)N2CCOCC2)c1)c1cnn2c(C(F)F)cc(-c3ccccc3)nc12	-3	-1	1
C[C@H]1CN([C@@H](C)CO)S(=O)(=O)c2ccc(C3=CCCC3)cc2O[C@@H]1CN(C)Cc1cccc(C(=O)O)c1	3	x	0
Cc1c(C2Nc3ccccc3C2C)[nH]c2ccccc12 (stereo not drawn)	10*	x	0
COCCN1C(=O)CC(NNC(=O)c2ccc(S(=O)(=O)N3CCCC3)cc2)C1=O (stereo not drawn)	2	0	43*
CS(=O)(=O)N1CC2(C1)[C@H](c1ccccc1)[C@@H](CO)N2Cc1ccccc1	3	x	0
O=C(Nc1ccccc1)c1ccccc1NC(=O)C1CCCCC1	x	2	x
Cc1ccc(S(=O)(=O)N[C@H]2CC[C@@H](CC(=O)NCc3ccncn3)O[C@H]2CO)cc1	-3	x	0
O=C(c1ccc(CSc2ccccc2)cc1)N1CCN(c2ccccc2)CC1	1	6	43*
CCNc1nc(NCc2ccccc2)nc(SCC(N)=O)n1	1	4	0
Cc1ccc(S(=O)(=O)N2CCN(C(=O)c3n[nH]c(=O)c4ccccc34)CC2)cc1	-2	2	0
CC1(C(=O)Nc2ccc3c(c2)OCO3)Cc2c(-c3ccccc3)ccnc2O1 (stereo not drawn)	3	-1	0
C/C(=C\C(=O)c1ncc(C(F)(F)F)cc1Cl)N(C)C	-1	-2	1
C[C@@H]1CN([C@@H](C)CO)C(=O)c2cccc(NC(=O)NC3CCCCC3)c2O[C@@H]1CN(C)Cc1ccc(Cl)c(Cl)c1	9.3*	x	0
CCN(CC)S(=O)(=O)c1ccc(C(=O)NNC2=NS(=O)(=O)c3ccccc32)cc1	-3	-6	0
C[C@@H]1CN([C@H](C)CO)C(=O)c2c(c3ccccc3n2C)-c2ccccc2CO[C@@H]1CN(C)Cc1ccc(C(F)(F)F)cc1	-1	x	1.4*
CCC(=O)N(C)C[C@@H]1Oc2cc(-c3ccncc3)ccc2S(=O)(=O)N([C@H](C)CO)C[C@@H]1C	-2	x	0
COc1ccc(OC)c(CCNC(=O)c2ccc(CS(=O)Cc3cccc(Cl)c3)o2)c1 (stereo not drawn)	-1	-5	0
O=C(C1CC1)N1CC(=O)N2[C@H](C1)[C@H](c1ccc(-c3cccnc3)cc1)[C@@H]2CO	-2	x	x
C[C@H]1CN([C@@H](C)CO)C(=O)c2cc(NC(=O)C3CC3)ccc2O[C@@H]1CN(C)Cc1ccc(C(=O)Nc2ccccc2N)cc1	-2	x	-1
COc1ccc(NC(=O)CCN2C(=O)C3CC=CCC3C2=O)cc1S(=O)(=O)N1CCCCC1 (stereo not drawn)	-1	73*	0
SMILES	CFTR F508del cor	Vif inh	FGF22 binding
NS(=O)(=O)c1ccc(NC(=O)C(Sc2ccccc2)c2ccccc2)cc1 (stereo not drawn)	2	-2	1.4*
CC(C)NC(=O)Nc1ccc2c(c1)CC(=O)N([C@H](C)CO)C[C@@H](C)[C@H](CN(C)C(=O)Nc1cccc3ccccc13)O2	3	x	0
C[C@@H]1CN([C@H](C)CO)C(=O)c2cc(C3=CCCC3)cnc2O[C@@H]1CN(C)Cc1ccccc1	2	x	x
O=C(c1ccccc1F)N1C[C@H]2[C@@H](c3ccccc31)[C@H](CO)N2C(=O)c1ccncc1	-1	x	-1
COc1ccc(NC(=O)c2c(F)cccc2Cl)cc1S(=O)(=O)N1CCOCC1	1	2	43*
O=C1CN(C(=O)/C=C/c2ccc(Cl)cc2)c2ccccc2N1	-2	-3	0
COc1ccc(C(=O)NNC(=O)c2ccccn2)cc1	-5	2	44*
COc1ccc(Nc2c3c(nc4ccccc24)CCC3)c(OC)c1	4	2	0
O=C(NCc1ccco1)c1ccc2c(=O)n(Cc3ccco3)c(SCC(=O)N3CCCC3)nc2c1	x	-5	x
C[C@H](CO)N1C[C@H](C)[C@H](CN(C)C(=O)Nc2ccc(F)cc2)OCCCC[C@H](C)Oc2ccc(NC(=O)Nc3ccccc3)cc2C1=O	1	x	0
CCC1=C(CC2NCCc3ccccc32)CC2c3cc(OC)c(OC)cc3CCN2C1 (stereo not drawn)	10*	-9	0
C[C@@H]1CN([C@@H](C)CO)C(=O)c2cccc(NC(=O)c3cnccn3)c2O[C@@H]1CN(C)S(=O)(=O)c1ccc(Cl)cc1	-2	x	x
CC1=CCC(C(=O)O)C(C(=O)Nc2nc3ccc(S(C)(=O)=O)cc3s2)C1 (stereo not drawn)	x	4	x
N#Cc1ccsc1NC(=O)COC(=O)c1ccc(NC(N)=O)cc1	4	2	0
COc1ccc(Sc2cnn(-c3ccccc3)c(=O)c2Cl)cc1	x	51*	x
Cc1cc(C)cc(NC(=S)NCc2ccncc2)c1	-4	12	44*
CN(C)C(=O)c1cccc(-c2ccc([C@@H]3[C@@H](C#N)N(C(=O)C4CCCC4)[C@H]3CO)cc2)c1	-3	x	x
C/C(=N\NC(=O)COc1ccccc1)c1ccc(O)cc1	-2	4	43
O=S(=O)(c1ccc(F)cc1)N1CC[C@@H]2[C@H]1c1cc(Br)ccc1N[C@@H]2CO	-4	x	0
COc1ccc(S(=O)(=O)Nc2ccc3c(c2)CC(=O)N([C@H](C)CO)C[C@@H](C)[C@@H](CN(C)Cc2ccc(Oc4ccccc4)cc2)O3)cc1	4	x	-1
O=[N+]([O-])c1cc(-c2cnc3ccccc3n2)ccc1Oc1ccc(Cl)cc1	-1	15	0
CCOC(=O)C1=C(N)OC2=C(C(=O)CC(C)(C)C2)C1c1cccnc1 (stereo not drawn)	x	-1	x
Cc1noc(C)c1CSCC(=O)N(C)CC(=O)Nc1ccc(Cl)c(C(F)(F)F)c1	-3	-1	1.9*
COC(=O)C[C@H]1CC[C@H]2[C@@H](COC[C@@H](O)CN2S(=O)(=O)c2ccc(F)cc2)O1	3	x	0
O=C1CCCCC1Sc1nnc(-c2ccc3c(c2)OCO3)o1 (stereo not drawn)	-2	11	43*
COc1ccc(NC(=O)C2=C(C)NC(=O)NC2c2cccs2)c(OC)c1 (stereo not drawn)	0	1	44*
CCOc1ccc(S(=O)(=O)N2CCCCC2)c(C)c1C	0	-17	43*
